Consider 22 molecules from PubChem BioAssay (NCATS).

Test [1] is described as follows: qHTS for Inhibitors of Plasmodium falciparum (DD2) proliferation (AID 504314).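 Also: parasite DNA measured by SYBR Green fluorescence after red cell lysis; plate controls were DMSO vehicle for no effect and artemisinin wells for full effect.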 A digest of the protocol: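 Quantitative HTS growth inhibition: SYBR Green I binding to parasite DNA after 72 h drug exposure of infected erythrocytes (0.3% parasitemia, 2.5% hematocrit). Signals normalized per plate to inhibitor and vehicle wells.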
On the technique in general: qHTS replaces the single test concentration by a dilution series.

The nature of test [2]: qHTS for Inhibitors of Plasmodium falciparum (GB4) proliferation (AID 504315).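 Also: 0% = DMSO vehicle and -100% = 0.29 µM artemisinin control; nearly all actives have a fitted effect of over 50% in size.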 An outline of the steps:
(§1)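 Erythrocytes infected with P. falciparum line (0.3% parasitemia, 2.5% hematocrit final) incubated with compounds 72 h at 37 °C, 5% CO2; SYBR Green lysis buffer added, fluorescence read next day. Normalized to 0.29 uM artemisinin and DMSO.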

Test [3] is described as follows: qHTS for Inhibitors of Plasmodium falciparum (HB3) proliferation (AID 504318).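 Also: 0% = DMSO vehicle and -100% = artemisinin control; nearly all actives have a fitted effect of over 60% in size.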 A digest of the protocol:
as §1

A short description of test [4]: qHTS for Inhibitors of Plasmodium falciparum (CP250) proliferation (AID 504320).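 Also: plate controls were DMSO vehicle for no effect and 0.29 µM artemisinin control for full effect.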 A digest of the protocol:
as §1

Test [5] has as its target Atrial natriuretic peptide receptor 1 (Homo sapiens) (UniProt P16066). Kind of test: Natriuretic polypeptide receptor (hNpr1) antagonism - Pilot CMLD screen (AID 1347052; calls by dose curve;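 also: cGMP level read as GloSensor luciferase luminescence after agonist stimulation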; also: potency is read from the fitted curve at half-maximal effect;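 as to activity change, negative = inhibition: HEK293 cells with hNpr1 stimulated by hNppA peptide at 0.1 nM; series mostly up to about 9.2 µM; % is scaled to controls: 0 for no effect and ±100 for the full control effect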).
In test [6] the target is Cytochrome P450 2C9 (Homo sapiens) (UniProt P11712). Kind of test: qHTS Assay for Inhibitors and Substrates of Cytochrome P450 2C9 (AID 883). Also: % is scaled to controls: 0 for no effect and ±100 for the full control effect; nearly all actives have a fitted effect of over 60% in size. An outline of the steps: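 Inhibition of CYP2C9 is scored as loss of luminescence, with 57uM sulphaphenazole defining 100% inhibition. Substrate Luciferin-H is used at 100uM, equal to its KM; enzyme at 10nM in 25mM KPO4, 60 min at 37C with NADPH regeneration.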
Chain of Cytochrome P450 2C9 (Homo sapiens) (P11712 whole entry, looked up): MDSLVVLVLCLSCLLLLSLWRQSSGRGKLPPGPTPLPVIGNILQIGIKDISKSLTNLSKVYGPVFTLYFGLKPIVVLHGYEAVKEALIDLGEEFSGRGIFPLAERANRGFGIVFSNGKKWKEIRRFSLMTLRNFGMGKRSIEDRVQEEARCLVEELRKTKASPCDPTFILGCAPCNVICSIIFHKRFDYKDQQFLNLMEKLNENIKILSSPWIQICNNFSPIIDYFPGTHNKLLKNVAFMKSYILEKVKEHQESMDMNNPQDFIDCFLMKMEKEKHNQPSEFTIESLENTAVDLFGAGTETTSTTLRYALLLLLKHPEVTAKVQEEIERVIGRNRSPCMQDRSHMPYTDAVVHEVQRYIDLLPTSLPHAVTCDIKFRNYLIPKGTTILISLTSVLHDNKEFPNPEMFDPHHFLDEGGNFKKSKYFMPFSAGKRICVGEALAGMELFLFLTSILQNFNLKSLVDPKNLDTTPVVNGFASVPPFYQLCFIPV

Test [7] deals with Cytochrome P450 3A4 (Homo sapiens) (UniProt P08684). Description: qHTS Assay for Activators of Cytochrome P450 3A4 (AID 885). Also: nearly all actives have a fitted effect of over 65% in size. A digest of the protocol: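 Steps: enzyme/substrate mix dispensed; compound added, 10 min RT; NADPH regeneration solution added, 60 min RT; luciferin detection buffer stops reaction; 20 min later luminescence measured.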
Chain of Cytochrome P450 3A4 (Homo sapiens) (P08684 whole entry, looked up): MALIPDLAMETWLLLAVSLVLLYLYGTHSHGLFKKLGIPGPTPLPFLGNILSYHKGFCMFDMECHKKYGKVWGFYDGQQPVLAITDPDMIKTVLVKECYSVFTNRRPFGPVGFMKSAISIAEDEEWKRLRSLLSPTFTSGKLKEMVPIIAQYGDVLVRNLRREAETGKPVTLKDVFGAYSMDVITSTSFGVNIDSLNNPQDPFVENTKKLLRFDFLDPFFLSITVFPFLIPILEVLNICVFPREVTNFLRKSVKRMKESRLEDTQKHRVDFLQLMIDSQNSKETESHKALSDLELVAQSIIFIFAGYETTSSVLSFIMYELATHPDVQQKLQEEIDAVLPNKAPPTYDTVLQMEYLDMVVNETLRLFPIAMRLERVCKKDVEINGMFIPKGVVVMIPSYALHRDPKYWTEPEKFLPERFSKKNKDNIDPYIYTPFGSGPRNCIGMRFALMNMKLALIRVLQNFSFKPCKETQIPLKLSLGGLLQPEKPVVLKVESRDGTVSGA
For test [8], the target named is Cytochrome P450 2D6 (Homo sapiens) (UniProt P10635). Kind of test: qHTS Assay for Inhibitors and Substrates of Cytochrome P450 2D6 (AID 891).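 Also: luciferin methyl ether substrate demethylated by CYP2D6 with NADPH regeneration; % is scaled to controls: 0 for no effect and ±100 for the full control effect; nearly all actives have a fitted effect of over 60% in size.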 An outline of the steps: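 Human CYP2D6 (5 nM) with 30 uM Luciferin-ME EGE (at Km) in 100 mM KPO4, compound preincubated 10 min, then NADPH regeneration system for 60 min at room temperature. Luciferin read by luminescence; normalized to 1.43 uM quinidine.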
Chain of Cytochrome P450 2D6 (Homo sapiens) (P10635 whole entry, looked up): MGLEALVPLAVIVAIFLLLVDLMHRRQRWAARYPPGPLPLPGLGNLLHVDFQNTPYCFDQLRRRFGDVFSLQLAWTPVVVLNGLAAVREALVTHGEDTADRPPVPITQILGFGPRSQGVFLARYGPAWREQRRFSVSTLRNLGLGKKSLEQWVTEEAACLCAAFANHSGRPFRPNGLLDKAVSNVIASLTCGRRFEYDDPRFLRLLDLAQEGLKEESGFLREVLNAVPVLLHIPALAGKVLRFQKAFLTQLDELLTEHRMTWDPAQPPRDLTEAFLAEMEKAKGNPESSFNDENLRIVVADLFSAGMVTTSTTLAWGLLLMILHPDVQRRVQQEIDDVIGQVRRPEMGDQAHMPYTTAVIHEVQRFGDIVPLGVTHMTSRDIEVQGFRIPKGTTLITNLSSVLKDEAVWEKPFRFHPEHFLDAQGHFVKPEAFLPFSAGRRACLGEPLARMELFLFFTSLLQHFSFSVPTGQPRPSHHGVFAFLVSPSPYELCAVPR

Test [9] has as its target Cytochrome P450 2C19 (Homo sapiens) (UniProt P33261). Kind of test: qHTS Assay for Inhibitors and Substrates of Cytochrome P450 2C19 (AID 899). Also: nearly all actives have a fitted effect of over 60% in size. Also: potency is read from the fitted curve at half-maximal effect. As to activity, negative = inhibition: % is scaled to controls: 0 for no effect and ±100 for the full control effect. A digest of the protocol:
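5nM enzyme + 10uM Luciferin-H EGE (=KM), 50mM KPO4; cpd pin-transferred, 10 min 37C; NADPH regen, 60 min 37C; stopped w/ luciferin detection reagent, 20 min; luminescence. Normalized to 57uM ketoconazole (AC100).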

Test [10] addresses Cytochrome P450 3A4 (Homo sapiens) (UniProt P08684). Description: qHTS Assay for Inhibitors and Substrates of Cytochrome P450 3A4 (AID 884). Also: series mostly up to about 57 µM; % is scaled to controls: 0 for no effect and ±100 for the full control effect; nearly all actives have a fitted effect of over 50% in size. A digest of the protocol: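 20 nM human CYP3A4 with 25 uM Luciferin-PPXE (at KM) in 200 mM KPO4, preincubated 10 min with compound; NADPH regeneration started a 60 min RT reaction. Luciferin detected by luminescence, normalized to 57 uM ketoconazole as full inhibition.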

Values without a mark were called inactive. Results filed as inconclusive are left out. The source made the active and inactive calls. Unless noted, calls follow the shape of the dose curve; as a rule, active = well fitted curve in the direction sought with a large enough effect; inconclusive = small, poorly fitted or top-dose-only effect, or another doubt; inactive = no such curve, though single readings can be large; an effect the other way counts as inactive or inconclusive.

Chain of Atrial natriuretic peptide receptor 1 (Homo sapiens) (P16066 whole entry, looked up): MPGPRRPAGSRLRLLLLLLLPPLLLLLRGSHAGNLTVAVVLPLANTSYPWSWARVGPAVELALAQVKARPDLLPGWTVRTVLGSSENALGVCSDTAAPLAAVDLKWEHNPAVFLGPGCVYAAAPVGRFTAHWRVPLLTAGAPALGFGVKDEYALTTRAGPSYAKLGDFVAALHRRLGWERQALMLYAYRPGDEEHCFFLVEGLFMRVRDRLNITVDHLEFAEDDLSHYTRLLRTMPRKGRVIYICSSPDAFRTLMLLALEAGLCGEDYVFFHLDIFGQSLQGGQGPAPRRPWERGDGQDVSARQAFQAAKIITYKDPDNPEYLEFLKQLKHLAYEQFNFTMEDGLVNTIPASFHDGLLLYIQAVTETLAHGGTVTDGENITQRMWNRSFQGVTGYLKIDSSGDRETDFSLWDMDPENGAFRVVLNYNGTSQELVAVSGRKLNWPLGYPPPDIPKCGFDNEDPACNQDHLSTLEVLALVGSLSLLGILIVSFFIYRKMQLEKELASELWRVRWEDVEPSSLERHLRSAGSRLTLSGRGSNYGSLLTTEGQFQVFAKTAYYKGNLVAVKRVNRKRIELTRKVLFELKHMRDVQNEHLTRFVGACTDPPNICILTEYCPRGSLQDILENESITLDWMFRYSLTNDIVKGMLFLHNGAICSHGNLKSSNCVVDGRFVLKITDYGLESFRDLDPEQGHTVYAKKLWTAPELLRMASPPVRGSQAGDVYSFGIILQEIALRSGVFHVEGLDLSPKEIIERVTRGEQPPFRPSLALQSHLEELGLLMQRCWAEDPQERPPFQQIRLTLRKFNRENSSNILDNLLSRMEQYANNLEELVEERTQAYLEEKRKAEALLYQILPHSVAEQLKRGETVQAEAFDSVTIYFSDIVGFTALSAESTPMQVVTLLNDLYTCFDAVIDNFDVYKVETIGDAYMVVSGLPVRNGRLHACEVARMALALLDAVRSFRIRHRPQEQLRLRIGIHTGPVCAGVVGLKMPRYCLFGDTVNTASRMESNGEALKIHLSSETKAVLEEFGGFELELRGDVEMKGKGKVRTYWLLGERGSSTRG
Chain of Cytochrome P450 2C19 (Homo sapiens) (P33261 whole entry, looked up): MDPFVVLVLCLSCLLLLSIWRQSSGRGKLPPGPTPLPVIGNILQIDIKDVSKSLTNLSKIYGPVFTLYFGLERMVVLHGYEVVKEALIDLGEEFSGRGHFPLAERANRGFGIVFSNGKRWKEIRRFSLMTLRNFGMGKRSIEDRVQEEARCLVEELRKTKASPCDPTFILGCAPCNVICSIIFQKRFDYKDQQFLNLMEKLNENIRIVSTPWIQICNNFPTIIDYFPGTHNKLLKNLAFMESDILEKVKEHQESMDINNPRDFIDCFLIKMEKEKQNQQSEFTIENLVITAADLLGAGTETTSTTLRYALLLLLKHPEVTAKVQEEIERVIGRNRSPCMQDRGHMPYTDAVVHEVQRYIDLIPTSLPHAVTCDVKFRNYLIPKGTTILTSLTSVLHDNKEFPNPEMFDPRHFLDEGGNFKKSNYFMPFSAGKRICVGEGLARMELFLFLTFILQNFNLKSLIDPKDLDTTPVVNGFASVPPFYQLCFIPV

Regarding `CCN1C(=O)NC(c2cccc(C(F)(F)F)c2)C(C(C)=O)=C1C` (centres undefined), the Potency entry in test [1], in [2], in [3], in test [4] and in test [5] was “inactive” in each case.

With `FC(F)(F)c1ccc(-c2nc(-c3ccccc3)oc2Nc2ccc3ccccc3c2)cc1`, the Potency entry in [1], in test [2], in [3], in test [4] and in test [5] was “inactive” in each case.

Regarding `C=C(CC(=O)OC)C[C@]1(CC(=O)OC)CC2(CC=C(C)C)C(=O)C(C(=O)c3ccccc3)=C(OC(=O)c3ccc(Br)cc3)C(CC=C(C)C)(C1)C2=O` (some centres undefined), the activity change, negative = inhibition was 7.13% [at 11.4 µM] in [6] and -5% [at 11.4 µM] in test [8]. The activity change, positive = activation in test [7] was -37.5% [at 11.4 µM]. In test [9], the activity, negative = inhibition was 79.8% [at 11.4 µM]. In addition, the Potency result in test [1], in test [2], in test [3], in [4] and in test [5] was “inactive” each time.

With `C=CCNC(=O)[C@H]1C=C(OC)C(=O)C[C@H](c2ccccc2)[C@H]1C`, the Potency result in test [1], in test [2], in [3], in [4] and in test [5] was “inactive” each time.

Regarding `CCN1C(=O)[C@@H]2[C@H]3[C@H](O)[C@H](O)CC(=NO[C@@H]4O[C@H](COC(C)=O)[C@@H](OC(C)=O)[C@H](OC(C)=O)[C@@H]4OC(C)=O)[C@@H]3CC[C@H]2C1=O`, the Potency result in test [1], in [2], in test [3], in [4] and in test [5] was “inactive” in each case.

As to `COC(=O)CCCC1=CC2=C(c3ccccc3)C(=O)C(C)(OC(=O)C3CCCC3)C(=O)C2=CN1Cc1ccco1` (centres undefined), the Potency result in [1], in [2], in [3], in test [4] and in test [5] was “inactive” throughout.

For `CCN(CC)CC(O)CN1CCCCc2nc(C)c(C)cc21` (centres undefined), the Potency entry in test [1], in test [2], in test [3], in test [4] and in test [5] was “inactive” in each case.

Regarding `CCN1C(=NCc2cccc(Cl)c2)N[C@@H](CCc2ccccc2)[C@H](C(=O)OC)[C@H]1C`, the Potency entry in [1], in [2], in test [3], in [4] and in test [5] was “inactive” each time.

For `CCOC(=O)NN=C1C[C@@H](O)[C@@H](O)[C@@H]2[C@H]3C(=O)N(C4CCCCC4)C(=O)[C@@H]3CC[C@H]12`, the Potency entry in [1], in test [2], in test [3], in test [4] and in test [5] was “inactive” each time.

In the case of `Cc1ccc(C#C[C@@H]2C=C[C@H](Oc3ccc4c(c3)OCO4)[C@@H](CO)O2)c(C)c1`, the Potency result in test [1], in test [2], in [3], in [4] and in test [5] was “inactive” throughout.

For `Cn1c(-c2ccccc2)c(O)c(=O)c2ccccc21`, the activity change, negative = inhibition in test [6] is -1.19% [at 11.4 µM]; in [10] it was -14.6% [at 11.4 µM]; in test [8], 4.63% [at 11.4 µM]. For the same molecule, the activity, negative = inhibition in [9] was 50% [at 11.4 µM]. In addition, the Potency result in [1], in test [2], in test [3], in test [4] and in test [5] was “inactive” each time.

Consider `C(=Cc1nc(-c2ccccc2)oc1Nc1ccc2ccccc2c1)c1ccccc1`, for which the Potency entry in test [1], in test [2], in [3], in test [4] and in test [5] was “inactive” throughout.

Consider `CCOC(=O)CNC(=O)O[C@H]1C(=O)c2ccc(OC)cc2O[C@@H]1c1ccc2c(c1)OCO2`, for which the Potency result in [1], in test [2], in test [3], in test [4] and in [5] was “inactive” in each case.

Regarding `C=CCNC(=O)N1CCc2nc(CCCC)c3c(c2C1)CO[C@@H](C)C3`, the Potency entry in [1], in test [2], in [3], in test [4] and in test [5] was “inactive” each time.

In the case of `C[C@H]1C[C@@H](C)O[C@@]2(C1)C(=O)N(CC1CC1)c1ccccc12`, the Potency result in [1], in test [2], in test [3], in test [4] and in [5] was “inactive” each time.

`CCOC(=O)N1C2=NC(C(=O)OC)=C(C(=O)OC)[C@@H]3N(Cc4ccccc4)c4ccccc4[C@]23C[C@H]1C(=O)OC`: in test [1], the activity, negative = inhibition is -1.2% [at 1.12 µM]. Besides, the Potency result in [2], in test [3], in [4] and in test [5] was “inactive” each time.

For `CO[C@H](c1ccccc1Br)[C@H](C)C=CCCO`, the Potency entry in test [1], in test [2], in test [3], in [4] and in test [5] was “inactive” throughout.

Turning to `O=C(NN=C1C[C@@H](O)[C@H](O)[C@H]2[C@@H]3C(=O)N(C[C@@H]4CCCO4)C(=O)[C@@H]3CC[C@H]12)OCc1ccccc1`, the Potency result in test [1], in test [2], in [3], in test [4] and in [5] was “inactive” each time.

As for `COc1cc2c(cc1OC)CSC1C(=O)N(C)C(SC2)C(=O)N1C`, the Potency entry in [1], in test [2], in test [3], in [4] and in [5] was “inactive” in each case.

Regarding `CCCC[C@@H]1CN2[C@H](c3ccc(Br)cc3)[C@H](C)CC[C@H]2C(=O)O1`, the Potency in test [9] was 3.98 µM (active); in test [5] it was 0.944 µM (active). Besides, the Potency entry in [1], in [2], in test [3] and in test [4] was “inactive” each time.

For the molecule `COc1ccc(C(=O)[C@]2(C)C=C(c3ccc(OC)cc3)[C@H](C)C2)cc1`, the Potency result in [1], in test [2], in test [3], in test [4] and in [5] was “inactive” in each case.

In the case of `C[C@H]1Cc2c(-c3ccccc3)nc3c(c2CO1)CN(C(=O)Cc1cccs1)CC3`, the Potency result in test [1], in [2], in [3], in test [4] and in [5] was “inactive” in each case.
